This is an account of results in article PMC5540273 (PLoS ONE, 2017).

Structures are written as SMILES.
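Further: KINOMEscan kinase panel screen.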

This experiment has as its system FGFR4. The note with it: concentration: 1 μM, replicates: in singlicate; n = 1.
For `O=C(NCCNc1ccnc(Nc2ccc(F)cc2)n1)c1cc2ccccc2s1` [GSK1379874], the “%Inh” value is reported as 0%. The value for `Cc1nnc(-c2ccc3occ(-c4ccc(C(C)O)cc4)c3c2)o1` (centres unmarked) was 19%. Regarding `NS(=O)(=O)CCc1cccc(Nc2nccc(-c3c(-c4cccc(NC(=O)c5c(F)cccc5F)c4)nn4ccccc34)n2)c1` [GSK336735], the “%Inh” value came out at 0%.

As to `NS(=O)(=O)c1cccc(-c2ccc3nccc(-c4cccc(S(N)(=O)=O)c4)c3c2)c1` [GW867253], the “%Inh” value is recorded as 0%. As for `Cc1nnc(-c2ccc(C)c(-c3ccc(C(=O)Nc4ccc(NS(C)(=O)=O)cc4)cc3)c2)o1` [GW702865], the “%Inh” value was determined as 0%. The result for `Cl.Nc1ncnc2occ(-c3ccc(NC(=O)Nc4cc(C(F)(F)F)ccc4F)cc3)c12` [SB-707548] reads 71%; that for `O=C(NCCCN1CCOCC1)c1cccc(Nc2nccc(Nc3ccc(Oc4ccccc4)cc3)n2)c1` [GW663929], 54%; that for `O=C(c1ccc(-c2cc(-c3c[nH]nc3-c3ccccn3)ccn2)cc1)N1CCOCC1` [GW812171], 0%. Turning to `CN1c2ccc(NCc3ccc(F)cc3)cc2-c2c(cnn2C)S1(=O)=O`, the “%Inh” value is reported as 0%. Regarding `Cc1nnc(-c2ccc3ncc(-c4ccc(S(C)=O)cc4)n3c2)o1` (centres unmarked), the “%Inh” value is 0%.

For `COc1cc2ncn(-c3cc(OCc4sccc4Cl)c(C(N)=O)s3)c2cc1OC` [GSK448459], the “%Inh” value was 0%. As to `[2H]C([2H])(c1cccc(C(F)(F)F)c1C)n1ccn2c(=O)nc(N3CCOCC3)cc12` [GSK2336394], the “%Inh” value turned out to be 5%. The result for `Cl.Oc1cccc(Nc2ccnc3cc(-c4ccncc4)ccc23)c1` [GW494601] reads 12%.

Regarding `CCc1nc(-c2cccc(C)c2)c(-c2ccnc(NCc3ccccc3)c2)s1`, the “%Inh” value was found to be 0%. The result for `CN(C(=O)c1ccc(-c2cc(-c3c[nH]nc3-c3ccccn3)ccn2)cc1)C1CCOCC1` [GW810083] reads 0%; that for `O=C(NOCC1CC1)c1ccc(F)c(F)c1Nc1ccc(I)cc1Cl`, 0%.

For the molecule `N#Cc1ccc(-c2cc(-c3c[nH]nc3-c3ccccn3)ccn2)cc1` [GW693028], the “%Inh” value stood at 12%. The result for `CN1c2ccc(CNc3ccc(F)cc3)cc2-c2c(cnn2C)S1(=O)=O` reads 9%; that for `O=c1cc(N2CCOCC2)nc2n(Cc3cccc(C(F)(F)F)c3)ccn12` [GSK2297543], 1%; that for `O=C(NCCNc1ccnc(Nc2ccc(F)cc2)n1)Nc1ccccc1F` [GSK1379880], 11%. The result for `COc1cc2c(cc1OC[C@@H](O)CO)ncc1c3ccc(C#N)cc3[nH]c21` reads 0%; that for `CCCCCc1nc2c(N)ncnc2n1CCCCC` [SKF-97255], 0%; that for `O=C(Nc1cccc(-c2nn3ncccc3c2-c2ccnc(Nc3cccc(C(F)(F)F)c3)n2)c1)c1c(F)cccc1F` [GSK299495], 0%. The value for `O=c1cc(N2CCOCC2)nc2n(Cc3cccc4ccccc34)ccn12` [GSK2333389] was 0%; that for `Cc1c(Cn2c(C)nn3c(=O)cc(N4CCOC(C)C4)nc23)cccc1C(F)(F)F` (centres unmarked) [GSK2344444] was 0%; that for `O=C1NC(=O)C(N2CCc3ccccc32)=C1c1cccc(Cl)c1` [SB-408010] was 0%.

Turning to `N#Cc1c(N2CCOCC2)sc(-c2ccn[nH]2)c1-c1ccc(Cl)cc1`, the “%Inh” value came to 0%. Take `Cn1cc(-c2ccc3c(c2)CCN3C(=O)Cc2ccccc2Cl)c2c(N)ncnc21` [GSK2608885]: the “%Inh” value is given as 15%.

For the molecule `COc1cc(Nc2nccc(N3CCC(NC(=O)c4cccc(NC(C)=O)c4)C3)n2)cc(OC)c1OC` (centres unmarked) [GSK1379754], the “%Inh” value came to 6%.

`COc1ccc(S(=O)(=O)NC2CCN(c3cc(C)nc(Nc4cccc(C#N)c4)n3)CC2)cc1.O=C(O)C(F)(F)F` [GSK1653539]: the “%Inh” value turned out to be 0%. The result for `COc1cc2c(cc1OCCN1CCN(C)CC1)ncc1c3ccc(C#N)cc3[nH]c21` reads 22%. For `O=C(Nc1n[nH]c2cc(-c3cccc(F)c3)ccc12)C1CC1` [SB-735464], the “%Inh” value is recorded as 0%. The result for `Cc1cccc(-c2nc(Nc3ccc4ncsc4c3)c3ccccc3n2)n1` [GW867588] reads 0%; that for `Nc1nccc(-c2c(-c3ccc(F)cc3)ncn2C2CCN(CC(F)(F)F)CC2)n1` [SB-236560], 0%; that for `COc1ccc(Nc2nccc(N3CCC(NC(=O)Nc4cccc(C(C)=O)c4)C3)n2)cc1` (centres unmarked) [GSK1379731], 30%.
